Laboratory results from PubChem BioAssay (EPA / NIEHS).
Inconclusive results are not listed. The source made the active and inactive calls. How the source made its calls, unless noted: active means hit-call score of the fitted dose curve at least 0.9, where 1 is the maximum; inactive means score below 0.9.

How the values were obtained:
[1] = target: Estrogen receptor (Homo sapiens) (UniProt P03372); assay: CCTE_Deisenroth_AIME_96WELL_LUC_Active: CCTE's 96-well Estrogen Receptor Transactivation Assay with AIME metabolic competence (ERTA luciferase; metabolism positive), Deisenroth Lab (AID 2284023; active means hit-call score of the fitted dose curve at least 0.9, where 1 is the maximum)
Sequence of Estrogen receptor (Homo sapiens) (P03372 whole entry, looked up): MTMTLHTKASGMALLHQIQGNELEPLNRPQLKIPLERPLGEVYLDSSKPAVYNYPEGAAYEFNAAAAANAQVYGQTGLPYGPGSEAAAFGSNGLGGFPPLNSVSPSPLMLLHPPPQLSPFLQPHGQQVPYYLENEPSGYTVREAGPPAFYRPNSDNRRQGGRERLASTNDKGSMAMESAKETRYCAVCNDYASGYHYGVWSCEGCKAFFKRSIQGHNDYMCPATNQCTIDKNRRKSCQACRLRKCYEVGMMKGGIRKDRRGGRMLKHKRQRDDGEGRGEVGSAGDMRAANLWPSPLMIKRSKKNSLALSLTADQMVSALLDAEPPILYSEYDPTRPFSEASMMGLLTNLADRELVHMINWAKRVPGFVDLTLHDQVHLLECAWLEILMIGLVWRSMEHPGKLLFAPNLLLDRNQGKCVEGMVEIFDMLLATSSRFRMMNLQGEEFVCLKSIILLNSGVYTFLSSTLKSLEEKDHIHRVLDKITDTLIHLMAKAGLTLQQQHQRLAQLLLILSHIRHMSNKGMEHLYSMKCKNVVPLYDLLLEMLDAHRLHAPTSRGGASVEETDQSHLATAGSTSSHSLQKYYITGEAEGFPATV
Summary of the method: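 Metabolism-positive mode: induced rat hepatic S9 in alginate microspheres conditions test solutions (0.002 - 200 uM, 10 points) for 2 hours. VM7Luc4E2 ER luciferase reporter cells then exposed 24 h; positive-direction fit against 17beta-estradiol, n=4 typical.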

[2] = target: Estrogen receptor (Homo sapiens) (UniProt P03372); assay: CCTE_Deisenroth_AIME_96WELL_LUC_Inactive: CCTE's 96-well Estrogen Receptor Transactivation Assay without AIME metabolic competence (ERTA luciferase; metabolism negative), Deisenroth Lab (AID 2284025; active means hit-call score of the fitted dose curve at least 0.9, where 1 is the maximum)
Summary of the method: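 Metabolism-negative arm: chemicals (0.002–200 uM, 10 points) incubated 2 h with alginate-water microspheres, then medium moved onto VM7Luc4E2 cells for 24 h luciferase read-out. Positive direction vs 17beta-estradiol; n≥4 experiments.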

[3] = CCTE_Deisenroth_AIME_96WELL_CTox_Active: Cytotoxicity Assessment (CTOX) in CCTE's 96-well Estrogen Receptor Transactivation Assay with AIME metabolic competence (metabolism positive), Deisenroth Lab (AID 2284028; active means hit-call score of the fitted dose curve at least 0.9, where 1 is the maximum)
Summary of the method: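 Cytotoxicity in VM7Luc4E2 breast cells after 24 h exposure to medium from a 2 h metabolic pre-incubation with induced rat hepatic S9 in alginate microspheres; fluorescent live-cell protease readout, 10-point series 0.002–200 uM, n=4.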

[4] = CCTE_Deisenroth_AIME_96WELL_CTox_Inactive: Cytotoxicity Assessment (CTOX) in CCTE's 96-well Estrogen Receptor Transactivation Assay without AIME metabolic competence (metabolism negative), Deisenroth Lab (AID 2284029; active means hit-call score of the fitted dose curve at least 0.9, where 1 is the maximum)
Summary of the method: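 Cytotoxicity in VM7Luc4E2 breast cells was scored as loss of fluorescent signal from a live-cell protease substrate 24 h after exposure, using bidirectional curve fitting. Test media came from a 2 h metabolism-negative pre-incubation (alginate-water, no hepatic S9) of compounds at 0.002-200 uM, with at least four replicates.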

[5] = IUF_NPC1b_proliferation_BrdU_72hr: Leibniz Research Institute for Environmental Medicine (IUF) 72-hour Neural Progenitor Cell Bromodeoxyuridine (BrdU) Proliferation Assay (NPC1b) (AID 2284207)
Summary of the method: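 Neural progenitor spheres of human fetal origin are treated for three days; BrdU added for the last 16 h is quantified by luminescence ELISA, with DMSO as baseline and EGF/FGF omission as positive control.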

[6] = IUF_NPC1a_proliferation_area_72hr: Leibniz Research Institute for Environmental Medicine (IUF) 72-hour Neural Progenitor Cell Proliferation Area Assay (NPC1a) (AID 2284208)
Summary of the method: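 Proliferation is scored as sphere area gain in primary human fetal neural progenitors treated for 72 h in EGF/FGF-containing medium. Viability, LDH and BrdU readouts come from the same wells.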

[7] = IUF_NPC1_viability_72hr: Viability Assessment at 72 hours in the Leibniz Research Institute for Environmental Medicine (IUF) Neural Progenitor Cell Proliferation Assay (NPC1) (AID 2284209)
Summary of the method: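 Three-day continuous exposure of human neural progenitor spheres under EGF/FGF-driven proliferation; cell viability scored by alamar blue signal versus DMSO.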

[8] = IUF_NPC2c_oligodendrocyte_migration_120hr: Leibniz Research Institute for Environmental Medicine (IUF) 120-hour Neural Progenitor Cell Migration Assay for Oligodendrocyte Migration (NPC2c) (AID 2284297);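 further: O4-positive oligodendrocyte migration distance divided by radial glia migration distance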
Summary of the method: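 Primary hNPC spheres migrating on extracellular matrix, exposed five days to a 7-point dilution series with solvent control. Oligodendrocyte migration was scored by high-content imaging of O4 immunostaining and expressed relative to radial glia distance.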

[9] = IUF_NPC2a_radial_glia_migration_120hr: Leibniz Research Institute for Environmental Medicine (IUF) 120-hour Neural Progenitor Cell Migration Assay for Radial Glia Migration (NPC2a) (AID 2284298)
Summary of the method: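 In this multiplexed test, fetal hNPC spheres migrate radially on poly-D-lysine/laminin in N2 medium (37C, 5% CO2, pH 7.2-7.6) under continuous compound exposure over five days. Migration is scored at 120 h from automated Hoechst nuclear imaging.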

[10] = IUF_NPC2a_radial_glia_migration_72hr: Leibniz Research Institute for Environmental Medicine (IUF) 72-hour Neural Progenitor Cell Migration Assay for Radial Glia Migration (NPC2a) (AID 2284299)
Summary of the method: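 Spheres of human primary neural progenitors migrate on poly-D-lysine/laminin under compound exposure at 37C, 5% CO2. The 72 h radial glia migration distance comes from brightfield images, measured manually.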

[11] = IUF_NPC2b_neuronal_migration_120hr: Leibniz Research Institute for Environmental Medicine (IUF) 120-hour Neural Progenitor Cell Migration Assay for Neuron Migration (NPC2b) (AID 2284300)
Summary of the method: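 Neurons identified by TUBB3 immunostaining and Hoechst nuclei; migration distance measured automatically on fixed wells at 120 h, normalized to glia migration. Exposure spanned five days of differentiation in N2 medium, seven test concentrations.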

[12] = IUF_NPC3_neuronal_differentiation_120hr: Leibniz Research Institute for Environmental Medicine (IUF) 120-hour Neuronal Differentiation Assay (NPC3) (AID 2284301)
Summary of the method: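 Neuronal differentiation of primary human neural progenitors measured by high-content imaging: percent TUBB3+ of Hoechst+ nuclei within migrated area at 120 h, seven-point serial dilution plus solvent control, gain or loss relative to DMSO.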

[13] = IUF_NPC4_neurite_length_120hr: Leibniz Research Institute for Environmental Medicine (IUF) 120-hour Neuronal Morphology Assay for Neurite Length (NPC4) (AID 2284302)
Summary of the method: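 Neurons from differentiating human fetal neural progenitor spheres are scored for average neurite length after five days of compound exposure. Fitting uses DMSO as negative control.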

[14] = IUF_NPC4_neurite_area_120hr: Leibniz Research Institute for Environmental Medicine (IUF) 120-hour Neuronal Morphology Assay for Neurite Area (NPC4) (AID 2284305; active means hit-call score of the fitted dose curve at least 0.9, where 1 is the maximum)
Summary of the method: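 Endpoint at 120 h: automated imaging of TUBB3/Hoechst-stained differentiating human neural progenitor spheres, neurite area per neuron from skeletonization. DMSO solvent control, not above 0.1%, set the baseline; medium was half-replaced on day 3.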

[15] = IUF_NPC2-5_cytotoxicity_72hr: Cytotoxicity Assessment at 72 hours in the Leibniz Research Institute for Environmental Medicine (IUF) Neural Progenitor Cell Migration and Differentiation Assay for Cytotoxicity (NPC2-5) (AID 2284306; active means hit-call score of the fitted dose curve at least 0.9, where 1 is the maximum;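 further: LDH release into supernatant measured by resorufin fluorescence marking membrane damage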)
Summary of the method: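 Primary human neural progenitor spheres migrate and differentiate on laminin. Compound is present from the start of differentiation, with DMSO kept at or below 0.1%. At 72 h, supernatant LDH is quantified fluorometrically, with values fitted in the positive direction.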

[16] = IUF_NPC2-5_cell_number_120hr: Cell Number Assessment at 120 hours in the Leibniz Research Institute for Environmental Medicine (IUF) Neural Progenitor Cell Migration and Differentiation Assay (NPC2-5) (AID 2284308);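 further: count of Hoechst-stained nuclei in migration zone around plated human neural progenitor spheres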
Summary of the method: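 Cell number is taken as all Hoechst-positive nuclei detected in the area into which cells migrate out of the sphere, scored at 120 h and referenced to DMSO solvent control, which was kept at no more than 0.1%.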

[17] = IUF_NPC2-5_viability_120hr: Viability Assessment at 120 hours in the Leibniz Research Institute for Environmental Medicine (IUF) Neural Progenitor Cell Migration and Differentiation Assay (NPC2-5) (AID 2284312)
Summary of the method: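 Human fetal (GW 16-19) neural progenitor spheres of 0.3 mm were plated on poly-D-lysine/laminin in N2 differentiation medium and exposed from day 0 for 120 h, with half-medium refresh at day 3. Viability was read as alamar blue resazurin-to-resorufin fluorescence against DMSO.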

[18] = IUF_NPC1_cytotoxicity_72hr: Cytotoxicity Assessment at 72 hours in the Leibniz Research Institute for Environmental Medicine (IUF) Neural Progenitor Cell Proliferation Assay (NPC1) (AID 2284332; active means hit-call score of the fitted dose curve at least 0.9, where 1 is the maximum;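 further: rising LDH signal means more cytotoxicity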)
Summary of the method: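 Readout is fluorescence from LDH-dependent resazurin conversion, sampled from culture medium after compound contact lasting 72 h. Each well holds one 0.25-0.35 mm human progenitor sphere kept at 37C, 5% CO2 with EGF and FGF.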

Measured: AC50

C(#Cc1ccccc1)c1ccccc1
active: [1] 32.3 µM | [2] 28.5 µM

Oc1ccccc1Cc1ccccc1
active: [1] 27.7 µM | [2] 27.7 µM | [3] 162 µM | [4] 175 µM

CCCCOCCOP(=O)(O)OCCOCCCC
inactive: [5] | [6] | [8] | [9] | [10] | [11] | [12] | [13] | [14] | [15] | [16] | [17] | [18]
active: [7] 2.46 µM
